According to PubChem BioAssay (NCATS):
“And” between values parts separate entries of the source, which are not always exact repeats. Identical values can stand only once. Records with an inconclusive call do not appear. The source made the active and inactive calls. Unless noted, calls come from the whole dose curve; as a rule, active = well fitted curve in the direction sought with a large enough effect; inconclusive = small, poorly fitted or top-dose-only effect, or another doubt; inactive = no such curve, though single readings can be large; an effect the other way counts as inactive or inconclusive.

Key:
[1] = Cell Viability - Hek293 (AID 427;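 active = compounds whose dose-response curve shows a full or clear partial loss of cell viability, called from curve shape rather than a numeric limit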;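 note: potency is the fitted concentration of half-maximal effect; cells exposed to compound for 40 hours at 37 °C before reading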); conditions: qHTS
Summary of the method: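 Luminescent ATP content (CellTiter-Glo, 20 min at room temperature) was measured after a 40 hr, 37 °C compound exposure of HEK293 cells. AC50 values came from Hill-equation fits of qHTS concentration-response data normalized to DMSO and 100 uM tamoxifen.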

[2] = Cell Viability - SK-N-SH (AID 435; calls by dose curve;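 note: potency is the fitted concentration of half-maximal effect; compound exposure lasted 40 h at 37 °C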); conditions: SK-N-SH neuroblastoma cell viability qHTS
Summary of the method: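 Human neuroblastoma line, 40 h exposure at 37 °C, ATP quantified via luciferase luminescence; DMSO and 100 uM tamoxifen define 0 and 100% inhibition for AC50 fitting.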

[3] = Cell Viability - SH-SY5Y (AID 544); conditions: SH-SY5Y neuroblastoma cell viability; viability change, negative = cytotoxic: at 92.2 µM (top of the series);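 note: cells exposed to compound for 40 hours; 0% = DMSO alone and -100% = 100 µM tamoxifen; nearly all actives have a fitted effect of over 55% in size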
Summary of the method: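 Luminescent ATP read-out (CellTiter-Glo) measures loss of viable SH-SY5Y neuroblastoma cells after 40 hr compound exposure at 37 °C. AC50 values derive from standard Hill modelling of qHTS concentration-response data.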

[4] = Cell Viability - LYMP2-001 (AID 921); conditions: LYMP2-001 lymphoblastoid cell viability; series mostly up to 92.2 µM;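 note: 0% = DMSO only and full inhibition = tetraoctylammonium bromide control wells; nearly all actives have a fitted effect of over 70% in size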
Summary of the method: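 A lymphoblastoid cell line of human origin was treated with library compounds across a concentration series for 24 hours, and viable cell number was estimated from ATP-driven luciferase light output. Hill modeling gave AC50.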

[5] = Cell Viability - LYMP1-003 - Assay at 40 hr (AID 964); conditions: LYMP1-003 lymphoblastoid viability; series mostly up to 92.2 µM; note: % is set by controls: 0 for no effect and ±100 for the full control effect; nearly all actives have a fitted effect of over 60% in size
Summary of the method: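 Cells were seeded at 2500 per well and incubated 5 hr at 37 C. Compounds were added across a concentration series and left 40 hr at 37 C. CellTiter-Glo was added for 30 min at room temperature before luminescence reading.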

[6] = Cell Viability - LYMP2-004 (AID 966); conditions: LYMP2-004 lymphoblastoid cell viability, qHTS; series mostly up to 92.2 µM;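 note: plate controls were DMSO only for no effect and tetraoctylammonium bromide control for full effect; nearly all actives have a fitted effect of over 65% in size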
Summary of the method: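 Cells seeded 2500/well, rested 5 hr at 37 C, dosed across a concentration series, incubated 24 hr at 37 C, then CellTiter-Glo added for 30 min at room temperature and luminescence read. Hill fitting gave AC50.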

[7] = Cell Viability - LYMP2-005 (AID 967); conditions: LYMP2-005 lymphoblastoid cell viability; series mostly up to 92.2 µM;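 note: plate controls were DMSO only for no effect and 92 µM tetraoctylammonium bromide control for full effect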
Summary of the method: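 Luciferase-based ATP quantitation served as the viability measure in human lymphoblastoid LYMP2-005 cells exposed to test compounds for 24 h at 37 C in complete culture medium. Potency (AC50) was obtained by fitting concentration-response curves with the Hill equation.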

[8] = Cell Viability - LYMP2-015 (AID 971); conditions: LYMP2-015 lymphoblastoid cell viability; series mostly up to 92.2 µM;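 note: 0% = DMSO only and full effect = 92 µM tetraoctylammonium bromide; nearly all actives have a fitted effect of over 55% in size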
Summary of the method: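 Luminescent ATP read-out (CellTiter-Glo) served as the viability measure after lymphoblastoid cells were exposed to compounds for 24 hours at 37 C. Concentration-response data were fitted with the Hill equation to give AC50.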

[9] = Cell Viability - LYMP2-021 (AID 974); conditions: LYMP2-021 lymphoblastoid cells viability; series mostly up to 92.2 µM;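 note: compound exposure lasts 24 hours at 37 °C; % is set by controls: 0 for no effect and ±100 for the full control effect; nearly all actives have a fitted effect of over 55% in size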
Summary of the method: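 Plate 2500 lymphoblastoid cells per well and incubate 5 hr at 37 C. Add compounds over a concentration range and incubate 24 hr at 37 C. Add CellTiter-Glo, wait 30 min at room temperature, read luminescence.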

[10] = Cell Viability - LYMP2-006 (AID 978); conditions: LYMP2-006 lymphoblastoid cell viability, qHTS; series mostly up to 92.2 µM; note: % is set by controls: 0 for no effect and ±100 for the full control effect; nearly all actives have a fitted effect of over 60% in size
Summary of the method: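 In this cytotoxicity screen, the human lymphoblastoid line grew in complete medium with test compounds for 24 hr at 37 C. Cellular ATP served as the viability signal.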

[11] = Cell Viability - LYMP2-010 (AID 981); conditions: LYMP2-010 lymphoblastoid cell viability, qHTS; series mostly up to 92.2 µM; note: % is set by controls: 0 for no effect and ±100 for the full control effect; nearly all actives have a fitted effect of over 55% in size
Summary of the method: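 Luminescent ATP signal (CellTiter-Glo) served as the viability read-out. Cells of the human lymphoblastoid line were treated with compound over a concentration range for 24 hours at 37 C, and AC50 values came from Hill-equation modeling.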

[12] = Cell Viability - LYMP2-012 (AID 982); conditions: LYMP2-012 lymphoblastoid cell viability qHTS; series mostly up to 92.2 µM
[13] = Cell Viability - LYMP2-022 (AID 987); conditions: LYMP2-022 lymphoblastoid cell viability; series mostly up to 92.2 µM
Summary of the method: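 qHTS: human lymphoblastoid cells 2500/well; 5 hr 37 C; cpd added; 24 hr 37 C; CellTiter-Glo, 30 min RT; luminescence. AC50 via Hill fit; tetraoctylammonium bromide positive ctrl.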

[14] = Cell Viability - LYMP2-024 (AID 988); conditions: LYMP2-024 lymphoblastoid cell viability; series mostly up to 92.2 µM;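 note: plate controls were DMSO only for no effect and 92 µM tetraoctylammonium bromide for full effect; nearly all actives have a fitted effect of over 60% in size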
Summary of the method: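 Steps: seed 2500 cells/well, 5 hr 37 C; add compound, 24 hr 37 C; add CellTiter-Glo, 30 min room temperature; read luminescence. AC50 derived by Hill modelling of concentration-dependent ATP loss.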

[15] = qHTS assay for small molecule disruptors of the mitochondrial membrane potential - 1 hr assay (AID 651754; calls by dose curve; note: % is set by controls: 0 for no effect and ±100 for the full control effect; nearly all actives have a fitted effect of over 35% in size); conditions: series mostly up to 92.2 µM
Summary of the method: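 HepG2, 2,000 cells/well, overnight attachment; cpd or DMSO 1 hr, 37C/5% CO2; Mito-MPS dye 30 min, 37C; fluorescence monomer (490/535) and aggregate (540/590).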

[16] = qHTS assay for small molecule disruptors of the mitochondrial membrane potential - 5 hr assay (AID 651755; calls by dose curve; note: % is set by controls: 0 for no effect and ±100 for the full control effect; nearly all actives have a fitted effect of over 40% in size); conditions: JC-1-type ratio dye; series mostly up to 92.2 µM
Summary of the method: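 HepG2, 2,000 cells/well, overnight attach; cpd or DMSO 5 hr, 37C/5% CO2; Mito-MPS 30 min 37C; fluor 490/535 + 540/590 nm.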

[17] = qHTS assay for small molecule antagonists of the retinoid-related orphan receptor gamma (ROR-gamma) signaling pathway - cell viability counter screen (AID 720652; active = well fitted curve in the direction sought with a large enough effect in the repeat runs; an effect the other way counts as inactive or inconclusive;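 note: compound exposure lasted 16 hr before ATP read; % is set by controls: 0 for no effect and ±100 for the full control effect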); conditions: RORgamma reporter cell line viability counter screen; series mostly up to 92.2 µM
Summary of the method: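 Luminescence from CellTiter-Glo after 30 min at room temperature reported cellular ATP as the cytotoxicity measure. Cells were the CHO reporter line with doxycycline-induced ROR-gamma expression, exposed to compound for 16 hr at 37 C.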

[18] = target: Nuclear receptor subfamily 1 group I member 2 (Rattus norvegicus) (UniProt Q9R1A7); experiment: qHTS assay for small molecule activators of the rat pregnane X receptor (rPXR) signaling pathway (AID 651751; call rule not given here; note: 0% is about no effect); conditions: rPXR reporter cells, luciferase (One-Glo), 24 h
[19] = target: Thyroid hormone receptor beta (Homo sapiens) (UniProt P10828); experiment: qHTS assay for small molecule antagonists of thyroid hormone receptor beta signaling (AID 588547; active = well fitted inhibition curve with a large enough effect in the signal ratio, with a control signal flat, not every such curve was filed as active; the % refers to the signal ratio;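 note: cells stimulated with 0.4 nM T3 agonist during compound exposure; % is set by controls: 0 for no effect and ±100 for the full control effect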); conditions: TR-UAS-bla HEK293, beta-lactamase ratio, antagonist mode, 18 h
Summary of the method: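 Inhibition of T3-driven (0.4nM final) beta-lactamase reporter activity was measured over 0.59 nM to 92 uM compound after 18 h at 37 C. The cells were GripTite HEK293 TR-UAS-bla in charcoal/dextran-stripped serum, with CCF4 ratio read-out and IC50 from Hill fits.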

[20] = qHTS assay for small molecule activators of the p53 signaling pathway (AID 651743; active = well fitted activation curve with a large enough effect in the signal ratio, not every such curve was filed as active; the % refers to the signal ratio; note: % of control where 0% means no effect); conditions: HCT-116 p53RE-bla, beta-lactamase FRET ratio, 16 h; activation: hits give high values
Summary of the method: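 Read-out is fluorescence intensity from the LiveBLAzer B/G FRET substrate, added for 2 hours at room temperature after HCT-116 p53RE-bla cells had been incubated with compounds for 16 hours at 37 C.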

Chain of Thyroid hormone receptor beta (Homo sapiens) (P10828 whole entry, looked up): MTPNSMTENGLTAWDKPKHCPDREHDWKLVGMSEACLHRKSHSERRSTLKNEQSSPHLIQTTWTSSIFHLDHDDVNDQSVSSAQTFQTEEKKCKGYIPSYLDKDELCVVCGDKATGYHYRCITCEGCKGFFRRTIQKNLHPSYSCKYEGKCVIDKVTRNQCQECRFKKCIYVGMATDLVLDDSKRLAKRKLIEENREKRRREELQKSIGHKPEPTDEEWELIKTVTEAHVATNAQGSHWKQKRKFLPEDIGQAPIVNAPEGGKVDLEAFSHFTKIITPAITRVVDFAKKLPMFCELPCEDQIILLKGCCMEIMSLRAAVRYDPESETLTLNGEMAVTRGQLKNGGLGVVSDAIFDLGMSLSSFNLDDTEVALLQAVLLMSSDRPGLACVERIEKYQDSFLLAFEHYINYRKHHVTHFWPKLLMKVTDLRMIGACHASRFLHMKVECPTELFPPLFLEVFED
Chain of Nuclear receptor subfamily 1 group I member 2 (Rattus norvegicus) (Q9R1A7 whole entry, looked up): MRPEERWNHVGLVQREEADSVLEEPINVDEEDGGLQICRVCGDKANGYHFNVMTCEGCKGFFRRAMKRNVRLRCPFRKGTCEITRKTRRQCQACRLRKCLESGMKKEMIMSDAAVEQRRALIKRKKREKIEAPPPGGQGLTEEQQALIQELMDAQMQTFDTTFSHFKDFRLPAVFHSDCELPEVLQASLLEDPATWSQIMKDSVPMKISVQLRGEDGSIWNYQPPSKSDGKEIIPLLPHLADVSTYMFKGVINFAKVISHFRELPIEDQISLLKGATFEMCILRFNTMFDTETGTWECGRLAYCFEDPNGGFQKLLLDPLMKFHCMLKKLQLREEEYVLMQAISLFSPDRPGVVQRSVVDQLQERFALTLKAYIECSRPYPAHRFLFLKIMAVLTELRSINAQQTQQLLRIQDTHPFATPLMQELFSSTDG

CCCCNCC
inactive: Potency [1] > 92 µM | Potency [2] > 92 µM | Potency [3] | Potency [4] | Potency [5] | Potency [6] | Potency [7] | Potency [8] | Potency [9] | Potency [10] | Potency [11] | Potency [12] | Potency [13] | Potency [14] | Potency [15] | Potency [16] | Potency [17] | max response [18] 1.14%

O=[N+]([O-])c1cccc(I)c1
inactive: Potency [1] > 92 µM | Potency [2] > 92 µM | Potency [3] | Potency [4] | Potency [5] | Potency [6] | Potency [7] | Potency [8] | Potency [9] | Potency [10] | Potency [11] | Potency [12] | Potency [13] | Potency [14] | activity change % (negative = inhibition) [19] -8.55% | activation [20] -3.48% | Potency [15] | Potency [16] | Potency [17] | max response [18] -1.98%

CCNC(=S)NCC
inactive: Potency [1] > 92 µM | Potency [2] > 92 µM | Potency [3] | Potency [4] | Potency [5] | Potency [6] | Potency [7] | Potency [8] | Potency [9] | Potency [10] | Potency [11] | Potency [12] | Potency [13] | Potency [14] | activity change % (negative = inhibition) [19] -1.42% | activation [20] -0.196% | Potency [15] | Potency [16] | Potency [17] | max response [18] -0.653%

Cc1c(N)cccc1Cl
inactive: Potency [1] > 92 µM | Potency [2] > 92 µM | Potency [3] | Potency [4] | Potency [5] | Potency [6] | Potency [7] | Potency [8] | Potency [9] | Potency [10] | Potency [11] | Potency [12] | Potency [13] | Potency [14] | activity change % (negative = inhibition) [19] 0.909% | activation [20] -0.236% | Potency [15] | Potency [16] | Potency [17] | max response [18] 7.66%

CCCCCCN
inactive: Potency [1] > 92 µM | Potency [2] > 92 µM | Potency [3] | Potency [4] | Potency [5] | Potency [6] | Potency [7] | Potency [8] | Potency [9] | Potency [10] | Potency [11] | Potency [12] | Potency [13] | Potency [14] | activity change % (negative = inhibition) [19] -5.98% | activation [20] -1.84% | Potency [15] | Potency [16] | Potency [17] | max response [18] -1.94%

CC(=O)c1ccc(Cl)c(Cl)c1Cl
inactive: Potency [1] > 92 µM | Potency [2] > 92 µM | Potency [3] | Potency [4] | Potency [5] | Potency [6] | Potency [7] | Potency [8] | Potency [9] | Potency [10] | Potency [11] | Potency [12] | Potency [13] | Potency [14] | activity change % (negative = inhibition) [19] -12.3% | activation [20] -1.64% | Potency [15] | Potency [16] | Potency [17] | max response [18] -2.86%

CCCCCCCCC1CO1 (stereo not given)
inactive: Potency [1] > 92 µM | Potency [2] > 92 µM | Potency [3] | Potency [4] | Potency [5] | Potency [6] | Potency [7] | Potency [8] | Potency [9] | Potency [10] | Potency [11] | Potency [12] | Potency [13] | Potency [14] | activity change % (negative = inhibition) [19] 2.22% | activation [20] -2.83% | Potency [15] | Potency [16] | Potency [17] | max response [18] -2.96%

CC(C)OCC1CO1 (stereo not given)
inactive: Potency [1] > 92 µM | Potency [2] > 92 µM | Potency [3] | Potency [4] | Potency [5] | Potency [6] | Potency [7] | Potency [8] | Potency [9] | Potency [10] | Potency [11] | Potency [12] | Potency [13] | Potency [14] | activity change % (negative = inhibition) [19] 8.25% | activation [20] 0.641% | Potency [15] | Potency [16] | Potency [17] | max response [18] 3.69%

CC(=O)OC(C(=O)c1ccccc1)c1ccccc1 (stereo not given)
inactive: Potency [1] > 92 µM | Potency [2] > 92 µM | Potency [3] | Potency [4] | Potency [5] | Potency [6] | Potency [7] | Potency [8] | Potency [9] | Potency [10] | Potency [11] | Potency [12] | Potency [13] | Potency [14] | activity change % (negative = inhibition) [19] 4.95% | activation [20] -2.72% | Potency [16] | Potency [17] | max response [18] 1.59%

OCC(CBr)(CBr)CBr
inactive: Potency [1] > 92 µM | Potency [2] > 92 µM | Potency [3] | Potency [4] | Potency [5] | Potency [6] | Potency [7] | Potency [8] | Potency [9] | Potency [10] | Potency [11] | Potency [12] | Potency [13] | Potency [14] | activity change % (negative = inhibition) [19] -0.909% | activation [20] 0.524% | Potency [15] | Potency [16] | Potency [17] | max response [18] 6.71%

Cc1cccnc1
inactive: Potency [1] > 92 µM | Potency [2] > 92 µM | Potency [3] | Potency [4] | Potency [5] | Potency [6] | Potency [7] | Potency [8] | Potency [9] | Potency [10] | Potency [11] | Potency [12] | Potency [13] | Potency [14] | activity change % (negative = inhibition) [19] 13.1% | Potency [15] | Potency [16] | Potency [17] | max response [18] -3.97%

CCCCC(CC)COC(=O)COc1ccc(Cl)cc1Cl (stereo not given)
inactive: Potency [1] > 92 µM | Potency [2] > 92 µM | Potency [3] | Potency [4] | Potency [5] | Potency [6] | Potency [8] | Potency [9] | Potency [10] | Potency [11] | Potency [12] | Potency [13] | Potency [14] | activity change % (negative = inhibition) [19] -2.67% and 4.45% | activation [20] -1.29% and -1.26% | Potency [15] | Potency [16] | Potency [17] | max response [18] -0.582% and 1.82%
